Shiga inhibitor: A qHTS for Small Molecule Inhibitors of Shiga Toxin. Vero cells, Shiga toxin protein synthesis inhibition reporter. inhibition, % at 38.7 µM. actives 9.2% (n = 290,000). AID 2315, 2010; in the data active = inhibition mostly above about 28%, no sharp cut-off; inactive = mostly below about 43%; note: 0% is about no effect
CHX counter: Cycloheximide Counterscreen for Small Molecule Inhibitors of Shiga Toxin | actives 12% (n = 300,000) | cell reporter, cycloheximide protein synthesis inhibition counterscreen | AID 2314, 2010 | max response, %; in the data active = max response mostly above about 13%, no sharp cut-off; inactive = mostly below about 14%; note: read at 38.3 µM for the half of the compounds with a filed dose; 0% is about no effect
Marburg entry inh: qHTS for inhibitors of binding or entry into cells for Marburg Virus. Marburg virus pseudotyped entry inhibition, cell reporter. Potency, µM (top dose mostly 37.8 µM), for inactives: at the highest dose activity change, negative = inhibition, most hits filed as inhibitors. actives 1.8% (n = 300,000); calls by dose curve; tested in HEK293 cells; note: potency is the fitted concentration of half-maximal effect; % is set by controls: 0 for no effect and ±100 for the full control effect
LASV entry inh: qHTS for Inhibitors of binding or entry into cells for Lassa Virus | Lassa virus pseudotype entry inhibition, cell reporter | Potency, µM (series often up to 37.9 µM), inactives show top-dose activity change, negative = inhibition, usual class: inhibitors | actives 1.2% (n = 300,000); calls by dose curve; tested in HEK293 cells; note: potency is the fitted concentration of half-maximal effect; % is set by controls: 0 for no effect and ±100 for the full control effect; nearly all actives have a fitted effect of over 50% in size
Numbers without * were called inactive; [ ] = dose if it differs, or a comment. A selection: hits, their analogues and other compounds. The true share with any hit is near 12%.

For CC(Cc1ccccc1)NC(=O)NC(C)Cc1ccccc1 (stereo not drawn) the results were Shiga inhibitor 68.7*, CHX counter 28.9*, Marburg entry inh 14.9% and LASV entry inh inconclusive.
CC1(C)Cc2c(c(N3CCCC3)nc3sc(C(=O)Nc4ccccc4)c(N)c23)CO1 was read as Shiga inhibitor 79.7* and CHX counter 40.6*.
`O=c1ccc(-c2ccccc2)nn1Cc1c(F)cccc1Cl` gave Marburg entry inh -6.1%[46.1 µM] and LASV entry inh inconclusive.
Screening c1ccc2oc(SCc3cn4ccccc4n3)nc2c1 returned Shiga inhibitor 65.1*, CHX counter 52.5*, Marburg entry inh inconclusive and LASV entry inh inconclusive.
`CNc1cc([N+](=O)[O-])ccc1OCc1ccccc1` gave Shiga inhibitor 89.5* and CHX counter 27.2*.
`CC(=O)Nc1ccc(S(=O)(=O)NCCCc2ccccc2)cc1` gave CHX counter 4.0, Marburg entry inh inconclusive and LASV entry inh -13.0%.
`Nc1nnc(SCCCOc2ccc(F)cc2)s1` gave Shiga inhibitor -22.9, CHX counter -1.8, Marburg entry inh -20.6%[46.1 µM] and LASV entry inh inconclusive.
CN(C)C(=O)CCCc1nc(-c2ccc(Cl)cc2)no1 was read as Shiga inhibitor 155.7*, CHX counter 38.3*, Marburg entry inh inconclusive and LASV entry inh inconclusive.
O=C(Nc1ccc(C(=O)OCc2cc(=O)n3c4c(sc3n2)CCCC4)cc1)c1ccccc1 was read as LASV entry inh 2.3%[46.1 µM].
COc1cc(OC)cc(C(=O)N2CCC(C(=O)NCCc3ccccc3)CC2)c1 was read as CHX counter 24.3*.
Screening O=C(N/N=C/c1cccnc1)c1ccc(Cn2cc([N+](=O)[O-])cn2)o1 returned Shiga inhibitor 2.7, CHX counter -5.7, Marburg entry inh 14.3%[46.1 µM] and LASV entry inh -12.6%[46.1 µM].
For CC(C)(C)c1ccc(OCC(=O)N2CCN(c3ncccn3)CC2)cc1 the results were Shiga inhibitor 12.9 and CHX counter 1.9.
Screening Cc1c(Cl)cccc1NC(=O)C(C)n1c(=O)cc(C)c2c(C)nn(-c3ccccc3)c21 (stereo not drawn) returned LASV entry inh -11.5%[46.1 µM].
Screening CCC(=O)Nc1ccccc1C(=O)OCc1ccc(C(=O)c2ccccc2)cc1 returned Shiga inhibitor 15.0, CHX counter 25.3*, Marburg entry inh 11.1% and LASV entry inh -0.7%.
`Cc1ccsc1C=C1C(=O)c2ccccc2C1=O` gave Shiga inhibitor 0.5, CHX counter 0.6, Marburg entry inh 6.7% and LASV entry inh 4.2%.
`Cc1cc(C(=O)N2CCCc3ccccc32)ccc1[N+](=O)[O-]` gave Shiga inhibitor -2.4, CHX counter -2.1, Marburg entry inh -0.5%[46.1 µM] and LASV entry inh -22.2%[46.1 µM].
Cc1ccc(S(=O)(=O)Nc2ccc(N=Nc3ccc(O)cc3)cc2)cc1 was read as Shiga inhibitor 21.4, CHX counter 7.8, Marburg entry inh inconclusive and LASV entry inh inconclusive.
For CCCCN=Cc1sc2ccc(OCC)cc2c1O the results were Shiga inhibitor 66.8*, CHX counter 69.2*, Marburg entry inh 1.4% and LASV entry inh -2.0%.
Screening CCN(CC(=O)Nc1c(F)cccc1F)C(=O)C1CCN(S(=O)(=O)c2ccc(C)cc2C)CC1 returned Marburg entry inh 1.7%[46.1 µM] and LASV entry inh -0.1%.
`COc1ccccc1CN1CC(C(=O)N2CCCCO2)CCC1=O` (stereo not drawn) gave Shiga inhibitor 70.7*, CHX counter 30.7*, Marburg entry inh inconclusive and LASV entry inh -5.0%[46.1 µM].
COC(=O)C1=CN(Cc2ccccc2)C=C(C(=O)OC)C1c1cc(F)ccc1F was read as Shiga inhibitor -7.5, CHX counter 6.1, Marburg entry inh -36.5% and LASV entry inh 7.08µM*.
CCN(CC)C(=O)Cn1cc(S(=O)(=O)CC(=O)N2CCOCC2)c2ccccc21 was read as Marburg entry inh 18.3% and LASV entry inh -1.1%.
For CC(Nc1ccc2c(c1)OCCO2)C(=O)N1CCc2ccccc21 (stereo not drawn) the results were Shiga inhibitor 84.3*, CHX counter 21.2*, Marburg entry inh 0.3%[46.1 µM] and LASV entry inh 15.2%[46.1 µM].
O=C(N/N=C\c1cc([N+](=O)[O-])ccc1N1CCCC1)c1ccccn1 was read as Shiga inhibitor 48.5*, CHX counter 21.6*, Marburg entry inh -18.9% and LASV entry inh -9.6%.
For COc1cccc(/C(C)=N/NC(=O)c2ccc(N(C)C)cc2)c1 the results were Shiga inhibitor 68.6*, CHX counter 33.2*, Marburg entry inh inconclusive and LASV entry inh inconclusive.
`CCN1CCN(P2(=O)C=C(c3ccccc3)OC(c3ccccc3)=C2)CC1` gave Shiga inhibitor -16.7, CHX counter -3.5, Marburg entry inh inconclusive and LASV entry inh -27.6%.
Screening COc1ccc(S(=O)(=O)NCC(c2ccco2)N2CCN(c3ccccc3)CC2)cc1OC (stereo not drawn) returned LASV entry inh -5.9%[46.1 µM].
For CC(=O)Nc1ccc(NC(=O)CCCc2ccccc2)cc1 the results were Shiga inhibitor 24.3, CHX counter 30.8*, Marburg entry inh 16.3% and LASV entry inh -0.5%.
For CCc1ccc(-c2cc(C(F)(F)F)n3nc(C(=O)Nc4cnn(Cc5ccc(C)cc5)c4)cc3n2)s1 the results were Shiga inhibitor -9.8, CHX counter -6.3, Marburg entry inh 9.2µM* and LASV entry inh inconclusive.
CCC12CN3CCN(CC(C3)/C1=N/NC(N)=O)C2 was read as Shiga inhibitor -3.6, CHX counter -7.3, Marburg entry inh 7.1%[46.1 µM] and LASV entry inh 17.8%.
COc1ccccc1C(C)NC(=O)c1ccc(S(=O)(=O)NCc2ccco2)cc1 (stereo not drawn) was read as Marburg entry inh -10.7% and LASV entry inh -6.0%.
COc1ccc2c(c1)O[C@H](c1ccc3c(c1)OCO3)[C@@H](O)C2=O was read as Shiga inhibitor 57.9*, CHX counter 38.0*, Marburg entry inh 23.8%[14.2 µM] and LASV entry inh inconclusive.
Screening CCSc1nnc2c(n1)[nH]c1c(C)cccc12 returned Shiga inhibitor 26.0, CHX counter 19.1*, Marburg entry inh inconclusive and LASV entry inh -11.2%.
For COc1cc(/C=C2\SC(=S)N(CCC(=O)Nc3ccc(O)cc3)C2=O)cc(OC)c1OC the results were Shiga inhibitor -5.6, CHX counter 1.1, Marburg entry inh 5.2%[46.1 µM] and LASV entry inh inconclusive.
Screening O=C(CCc1nnc(-c2ccsc2)o1)NCc1ccccc1OC(F)(F)F returned Shiga inhibitor 8.7, CHX counter 10.5*, Marburg entry inh inconclusive and LASV entry inh -8.9%[46.1 µM].
Screening CCc1cc(-c2n[nH]c(C)c2-c2ccccc2Cl)c(O)cc1OC returned Shiga inhibitor 80.1* and CHX counter 31.6*.
CCC(=O)NNc1ncnc2ccccc12 was read as Shiga inhibitor -9.5 and CHX counter 0.6.
Screening COC(=O)CC1c2ccccc2S(=O)(=O)N1Cc1ccccc1 (stereo not drawn) returned Shiga inhibitor 16.6 and CHX counter 9.2.
For COc1ccc(/C=N/NC(=O)c2ccc(NC(=O)c3ccccc3Br)cc2)cc1 the results were Shiga inhibitor 26.1, CHX counter 7.8, Marburg entry inh -26.1% and LASV entry inh 18.4µM*.
